Measurements published in PubChem BioAssay.

Experiment: hepatitis C replication reporter changes, two-sided – Huh7 cells, luciferase reporter, HCV replication inhibitor project, primary screen (AID 1109);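 also: huh7 hepatoma cells harbouring a luciferase neomycin HCV replicon reporter; luciferase luminescence as measure of HCV replicon replication; test concentration not given here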
Settings: Huh7 HCV replicon luciferase reporter, 48 h; higher = more signal
With `COc1cc2c(cc1O)C=[N+](Cc1cccc(OC(F)(F)F)c1)CC2` the z-score was -0.556. With `CCOC(=O)C=Cc1cc([N+](=O)[O-])ccc1O` the z-score was -1.47. With `N#Cc1ccc(NN2C(C(O)c3c(F)cccc3Cl)C=CC3C(=O)N(c4ccccc4)C(=O)C32)cc1` (stereo unspecified) the z-score was -0.57. With `O=C1O[C@H](c2ccccc2)[C@H](c2ccccc2)N2[C@H]1[C@@H](C(=O)NC[C@H](O)c1ccccc1)[C@]1(C(=O)Nc3ccccc31)[C@H]2c1ccc(OCCO)cc1` the z-score was -2.05. `O=C1c2ccccc2[C@](Cc2ccccc2I)(C(=O)NC2CC2)[C@H](c2ccc(CO)cc2)N1C1CCCCC1` gave a z-score of -1.62. With `CC(C)C[C@@H]1NC(=O)[C@@H]2C[C@H](C(=O)NCCCCCN)[C@H](c3cccc(OCCO)c3)N2C1=O` the z-score was -0.352. Compound `CCCCCN1CC=CC23O[C@@H]4/C=C\CCCOC(=O)C4[C@H]2C(=O)N(C(CO)C(C)C)[C@@H]3C1=O` (stereo partly specified) has a z-score of 0.568. `O=C(NCc1ccc(F)cc1)[C@H]1C[C@H]2C(=O)N[C@@H](Cc3ccccc3)C(=O)N2[C@H]1c1ccc(O)cc1` gave a z-score of -0.522. Work on `COCC(=C=CC[C@@H](O)c1ccccc1OCCO)C[C@@H](O)c1cc(Cl)cc(Cl)c1O` yielded a z-score of -2.21. In the case of `COCCOC(=O)N1C(=O)[C@@]2(c3cc(C#CC4=CCCCC4)ccc31)[C@H](C(N)=O)[C@H]1C(=O)O[C@H](c3ccccc3)[C@H](c3ccccc3)N1[C@@H]2c1ccc(OCCO)cc1`, the z-score is reported as -2.5. Compound `O=C1OCCC/C=C\[C@H]2OC34C=CCN(Cn5nnc6ccccc65)C(=O)[C@H]3N(CCO)C(=O)[C@@H]4C12` (stereo partly specified) has a z-score of -0.317.
